CHO-K1 Ca ag: nonselective activator or artifact in parental CHO-K1 cells; activation, % at 3 µM; 360,000 compounds, 0.48% hits; Fluo-8 calcium fluorescence; scaled to maximal ATP response, vehicle zero; in the data active = activation above about 15%;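 note: untransfected CHO-K1 host cells lacking M1 receptor as counterscreen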
M1 PAM parental: M1 PAM counterscreen hit in parental CHO-K1 cells | ATP EC20, Fluo-8 calcium fluorescence; 0% at ATP EC20, 100% at ATP max | activation, % at 3 µM | 360,000 compounds, 0.02% hits | AID 602247;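 active = activation above the run cutoff, the mean activation of all test compounds plus 3 SD, cut at about 40% in these data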;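 note: peak over basal fluorescence ratio in a 140 s read after ATP addition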
M1 antag: human CHRM1 antagonism; P11229; CHO-K1 hM1, Fluo-8 calcium fluorescence, ACh EC80 antagonist; inhibition, % at 3 µM; 360,000 compounds, 1.3% hits; AID 588852;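 active = percent inhibition above its own plate's cutoff, namely the mean of that plate's compound wells plus 3 SD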;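 note: peak over basal fluorescence ratio during 140 s after agonist addition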
Target sequence (P11229 whole entry, looked up): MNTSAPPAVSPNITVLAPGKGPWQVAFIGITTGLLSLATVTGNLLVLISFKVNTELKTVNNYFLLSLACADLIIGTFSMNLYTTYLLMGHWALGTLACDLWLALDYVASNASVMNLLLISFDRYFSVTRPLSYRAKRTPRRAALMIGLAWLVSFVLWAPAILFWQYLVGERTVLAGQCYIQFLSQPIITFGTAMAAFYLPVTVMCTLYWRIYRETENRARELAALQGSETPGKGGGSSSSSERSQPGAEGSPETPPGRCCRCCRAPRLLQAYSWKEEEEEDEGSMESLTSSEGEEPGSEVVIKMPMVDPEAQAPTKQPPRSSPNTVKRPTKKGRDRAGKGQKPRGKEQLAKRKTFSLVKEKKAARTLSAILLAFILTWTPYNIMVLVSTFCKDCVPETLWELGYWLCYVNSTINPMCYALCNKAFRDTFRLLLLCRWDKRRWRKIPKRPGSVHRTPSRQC
CHRM1 agonist: human M1 muscarinic receptor agonism; P11229; CHO-K1 hM1, Fluo-8 calcium fluorescence, agonist mode; 0% DMSO, 100% acetylcholine EC100; activation, % at 3 µM; 360,000 compounds, 0.33% hits;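 active = activation above the run's mean compound activation plus 3 SD, cut at about 16% in these data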;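 note: peak over basal fluorescence ratio within a 140 s kinetic read after compound addition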
CHO-K1 Ca antag: M1 antagonist counterscreen hit in parental CHO-K1 cells | ATP-induced calcium, Fluo-8 fluorescence | 360,000 compounds, 0.6% hits | AID 602250 | inhibition, % at 3 µM;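 active = inhibition above a per-plate cutoff, the plate's mean sample inhibition plus 3 SD, cut at about 24% in these data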
CHRM1 PAM: potentiates human M1 receptor response to acetylcholine; P11229; CHO-K1 hM1, Fluo-8 calcium fluorescence, ACh EC20; 0% = ACh EC20, 100% = maximal ACh; activation, % at 3 µM; 360,000 compounds, 0.088% hits; AID 588819; in the data active = activation above about 19%, passing the limit was not always enough
Numbers stand for hits; - = inactive. Shown are actives, neighbours in structure and some others; about 2.3% of the full set was active somewhere.

SMILES	CHO-K1 Ca ag	M1 PAM parental	M1 antag	CHRM1 agonist	CHO-K1 Ca antag	CHRM1 PAM
COc1ccc(N=C2SCCCN2C)cc1	-	-	-	-	-	-
CCN(CC)C(=O)c1ccc(NC(=O)c2ccc(-n3cncn3)c([N+](=O)[O-])c2)cc1	-	-	-	-	-	-
Cc1ccc(C(=O)C2CN3CCC2CC3)cc1 (centres undefined)	-	-	28	-	-	-
O=C(COC(=O)Cc1ccccc1)NCCNC(=O)COC(=O)Cc1ccccc1	-	-	-	-	-	-
O=c1[nH]c(=S)n(CCC2=CCCCC2)c(O)c1C=NCCCn1ccnc1	-	-	30	-	25	-
C[N+]1(C)CCC(OC(=O)C(c2ccccc2)c2ccccc2)CC1	-	-	96	-	-	-
O=[N+]([O-])/C=C1/NCCN1Cc1ccc(Cl)nc1	-	-	-	-	26.1	-
O=C(CN1CCCCC1)c1ccc(F)cc1	-	-	-	-	-	-
O=c1c2ccccc2nc(-c2ccc([N+](=O)[O-])cc2)n1-c1ccccc1	-	-	-	-	-	-
CC1CCOC(=O)C=CC=CC(=O)OC2CC3OC4C5OC5(C)C(O)CC4(COC(=O)C1O)C2(C)C31CO1 (centres undefined)	-	-	-	-	-	-
O=c1c2ccccc2nc(-c2ccccc2)n1-c1ccncc1	-	-	-	-	31	-
C[N+]1=C(/C=C/Nc2ccccc2)C(C)(C)c2ccccc21	-	-	-	-	-	-
COC(=O)C1=C(c2cccc(C#N)c2)C[C@@H]2CC[C@H]1N2C(=O)N1CCC(C)CC1	-	-	-	-	-	-
CC(=O)NCC(=O)Nc1ccc(Br)cc1C(=O)c1ccccc1	-	-	-	-	-	-
COC(=O)C1=C(c2ccc(F)cc2F)C[C@@H]2CC[C@H]1N2C	-	-	84	-	-	-
C#CC[N+]1(C)[C@@H]2CC[C@H]1CC(OC(=O)C(CO)c1ccccc1)C2 (some centres undefined)	-	-	99	-	-	-
CC(Cc1ccccc1Sc1ccc(O)cc1)N(C)C (centres undefined)	-	-	83	-	-	-
Oc1cccc(/C=N/NP(=S)(c2ccccc2)c2ccccc2)c1	-	-	-	-	25	-
CN1CCCC1C(O)(c1ccccc1)c1ccccc1 (centres undefined)	-	-	-	-	-	-
Cc1nc2ncnn2c(C)c1CCC(=O)N1CCC2(CC1)OCCO2	-	-	-	-	-	-
O=C(Cn1c(=S)[nH]c2ccccc2c1=O)N1CCC2(CC1)OCCO2	-	-	-	-	-	-
CC1CC(OC(=O)c2ccccc2)CC(C)N1C (centres undefined)	-	-	42.1	-	-	-
CCN1/C(=C/C=C/C2=[N+](CC)c3ccccc3C2(C)C)C(C)(C)c2ccccc21	437	-	100	460	95	-
O=C(c1cccc(C(F)(F)F)c1)C1CCCN(Cc2ncc[nH]2)C1 (centres undefined)	-	-	-	-	-	-
O=C1/C(=C\c2ccccc2)C2OCC=C3CN4CCC56c7ccccc7N1C5C2C3CC46 (centres undefined)	-	-	-	-	-	-
SMILES	CHO-K1 Ca ag	M1 PAM parental	M1 antag	CHRM1 agonist	CHO-K1 Ca antag	CHRM1 PAM
CC1=C(C)CC2(C(=O)NC(=S)NC2=O)C(C)C1 (centres undefined)	-	-	-	-	-	-
COC(=O)[C@@H](c1ccccc1)C1CCCCN1 (some centres undefined)	-	-	-	-	-	-
CN1CCN(CCOC2c3ccccc3CSc3ccc(Cl)cc32)CC1 (centres undefined)	-	-	99	-	-	-
NNC(N)=O	-	-	-	16	-	-
COc1ccc(CN2CC=C(c3ccc(F)cc3)CC2)cc1Br	-	-	46	-	-	-
CCN1CCN(c2cc(N3CCCC3)c([N+](=O)[O-])cc2F)CC1	-	-	-	-	-	-
CC(C)(C)NC(=S)/N=C(\N)N[N+](=O)[O-]	-	-	-	-	-	-
CCC(C)C12CN3CCN(CC(C)(C3)C1=O)C2 (centres undefined)	-	-	-	-	-	-
CCCCCCn1c(O)c(C=NCCN2CCOCC2)c(=O)[nH]c1=O	17	-	-	-	-	-
Cn1c(=O)n(CC(=O)N2CCC3(CC2)OCCO3)c(=O)c2ccccc21	-	-	-	-	-	25
COC(=O)C(O)(c1ccc(NC(=S)NC(=O)c2ccc(Cl)cc2Cl)c(C)c1)C(F)(F)F (centres undefined)	-	-	-	-	-	-
COc1cccc(OC)c1CN1CCCC(C(=O)c2cccc(Cl)c2)C1 (centres undefined)	-	-	-	-	-	-
O=C(Cc1ccccc1)N1CCN(Cc2cccnc2)CC1	-	-	-	-	-	-
CC1(C)CSC(=NCc2ccccc2)N1	26	-	-	-	-	-
CC1(C)CCCN1CCC(C(N)=O)(c1ccccc1)c1ccccc1	-	-	99	-	-	-
COC(=O)C(O)(c1ccc(NC(=O)NC2CCCCC2)cc1)C(F)(F)F (centres undefined)	-	-	-	-	-	-
C[N+]1(C)[C@@H]2CC[C@H]1CC(OC(=O)[C@@H](CO)c1ccccc1)C2 (some centres undefined)	-	-	102	-	-	-
COC(=O)C1=C(c2ccccc2)C[C@@H]2CC[C@H]1N2C(=O)N1CCC(C)CC1	-	-	-	-	-	-
Oc1c(Cl)cccc1Cc1cc(Cl)cc(Cl)c1O	-	-	41	-	-	-
C=CCC1(Cc2ccsc2)C(=O)NC(=O)NC1=O	-	-	-	-	-	-
OC(c1cccc(Cl)c1)(c1cccc(Cl)c1)C1CN2CCC1CC2 (centres undefined)	-	-	99	-	-	-
CCN(CC)c1ccc(CN2CC=C(c3ccc(F)cc3)CC2)cc1	-	-	37	-	-	-
Cc1ccc(C[n+]2c(-c3ccc(C)cc3)cc(-c3ccc(C)cc3)cc2-c2ccc(C)cc2)cc1	-	-	33	-	-	-
O=C(C1CCN(c2nc3ccc(Br)cc3s2)CC1)N1CCC2(CC1)OCCO2	-	-	59.3	-	-	-
Cc1cccc(-n2c(O)c(C=NCCN3CCNCC3)c(=O)[nH]c2=S)c1	-	-	-	53	-	-
